Measured values reported in PubChem BioAssay (EPA / NIEHS).
Where “and” joins values, the source holds several entries; their conditions need not be identical. Equal values may be shown once. Inconclusive results are not listed. Some compounds were tested as several samples or in several runs, with calls that do not always agree. Calls of active or inactive are those of the source. The calls were made as follows, unless noted: active = hit-call score of the fitted dose curve at least 0.9, where 1 is the maximum; inactive = score below 0.9.

What was measured:
[1] = target: Nucleoli Translocation, AR (gene 367) (UniProt P10275); assay: UPITT_HCI_U2OS_AR_TIF2_Nucleoli_Antagonist: University of Pittsburgh U2OS Androgen Receptor-Transcriptional Intermediary Factor 2 (AR-TIF2) Antagonism High Content Imaging Assay for Nucleoli Translocation (AID 2283997; active = hit-call score of the fitted dose curve at least 0.9, where 1 is the maximum)
Sequence of Nucleoli Translocation, AR (gene 367) (P10275 whole entry, looked up): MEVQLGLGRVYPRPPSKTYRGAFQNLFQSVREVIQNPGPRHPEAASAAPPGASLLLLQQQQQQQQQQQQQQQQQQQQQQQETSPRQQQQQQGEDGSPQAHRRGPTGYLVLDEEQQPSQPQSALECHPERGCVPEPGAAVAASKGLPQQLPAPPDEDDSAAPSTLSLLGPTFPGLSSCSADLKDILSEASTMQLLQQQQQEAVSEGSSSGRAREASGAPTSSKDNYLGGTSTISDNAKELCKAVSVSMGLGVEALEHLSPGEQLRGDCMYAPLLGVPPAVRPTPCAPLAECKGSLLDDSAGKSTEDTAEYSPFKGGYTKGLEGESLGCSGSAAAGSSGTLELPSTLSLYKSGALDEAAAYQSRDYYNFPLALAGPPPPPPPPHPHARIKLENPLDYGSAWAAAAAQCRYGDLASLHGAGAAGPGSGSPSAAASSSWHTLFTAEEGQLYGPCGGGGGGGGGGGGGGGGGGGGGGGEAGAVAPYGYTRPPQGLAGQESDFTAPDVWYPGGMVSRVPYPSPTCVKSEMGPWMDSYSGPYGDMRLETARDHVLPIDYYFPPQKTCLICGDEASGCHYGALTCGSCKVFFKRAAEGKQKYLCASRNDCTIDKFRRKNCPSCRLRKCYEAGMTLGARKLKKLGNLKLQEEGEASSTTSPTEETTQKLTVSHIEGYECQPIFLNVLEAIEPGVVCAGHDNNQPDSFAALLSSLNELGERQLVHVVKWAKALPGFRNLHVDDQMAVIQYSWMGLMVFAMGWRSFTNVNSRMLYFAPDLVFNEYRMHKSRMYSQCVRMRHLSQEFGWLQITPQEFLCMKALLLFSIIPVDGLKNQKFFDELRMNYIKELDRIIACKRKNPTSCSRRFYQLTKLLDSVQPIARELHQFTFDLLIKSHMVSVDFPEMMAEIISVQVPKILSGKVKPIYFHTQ
Summary of the method: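 U2OS cells co-expressing red-fluorescent-tagged human AR and green-fluorescent-tagged TIF2, imaged by high-content microscopy for nucleolar red fluorescence. Antagonist mode against DHT; primary screen at 20 uM final (0.2% DMSO).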

[2] = target: Nucleoli Translocation, AR (gene 367) (UniProt P10275); assay: UPITT_HCI_U2OS_AR_TIF2_Nucleoli_Agonist: University of Pittsburgh U2OS Androgen Receptor-Transcriptional Intermediary Factor 2 (AR-TIF2) Agonism High Content Imaging Assay for Nucleoli Translocation (AID 2283998; active = hit-call score of the fitted dose curve at least 0.9, where 1 is the maximum)
Summary of the method: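 Red-tagged human androgen receptor co-expressed with GFP-tagged TIF2 serves as the binding reporter. Primary testing used 20 uM final (0.2% DMSO); follow-up dose response covered 0.195 to 50 uM final (0.5% DMSO).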

[3] = target: Ratio of Nucleoli Translocation and Cytoplasm, AR (gene 367) (UniProt P10275); assay: UPITT_HCI_U2OS_AR_TIF2_Nucleoli_Cytoplasm_Ratio_Antagonist: University of Pittsburgh U2OS Androgen Receptor-Transcriptional Intermediary Factor 2 (AR-TIF2) Antagonism High Content Imaging Assay for Ratio of Nucleoli Translocation and Cytoplasm (AID 2283999; active = hit-call score of the fitted dose curve at least 0.9, where 1 is the maximum;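 also: antagonists lower the DHT-driven ratio of nucleolar to cytoplasmic red signal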)
Sequence of Ratio of Nucleoli Translocation and Cytoplasm, AR (gene 367) (P10275 whole entry, looked up): as above
Summary of the method: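 High-content imaging quantifies the red nucleolar:cytoplasmic fluorescence ratio in U2OS cells with AR-RFP and TIF2-GFP. Final concentrations are 20 uM (screen) or 0.195–50 uM (dose response), analysed against DHT as baseline.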

[4] = target: Ratio of Nucleoli Translocation and Cytoplasm, AR (gene 367) (UniProt P10275); assay: UPITT_HCI_U2OS_AR_TIF2_Nucleoli_Cytoplasm_Ratio_Agonist: University of Pittsburgh U2OS Androgen Receptor-Transcriptional Intermediary Factor 2 (AR-TIF2) Agonism High Content Imaging Assay for Ratio of Nucleoli Translocation and Cytoplasm (AID 2284000; active = hit-call score of the fitted dose curve at least 0.9, where 1 is the maximum;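 also: hits raise the red nucleolar to cytoplasm ratio above vehicle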)
Summary of the method: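 U2OS cells expressing RFP-tagged human AR and GFP-tagged TIF2; high-content imaging ratio of nucleolar to cytoplasmic red fluorescence, fitted as gain of signal vs DMSO. Single point at 20 uM final (0.2% DMSO); concentration-response 0.195-50 uM final (0.5% DMSO).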

[5] = CCTE_Shafer_MEA_acute_spike_number: CCTE's Neural Acute Assay for Total Number of Spikes, Shafer Lab (AID 2284008);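 as to AC50: curve fitted for decrease in spike count so AC50 reflects inhibitors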
Summary of the method: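 Cortical neurons from rat, matured to DIV 13 or 15 on microelectrode arrays, are recorded at 37 C before and during 40-min exposure to 0.03-40 uM compound. Wells need >/= 10 active electrodes.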

[6] = CCTE_Shafer_MEA_acute_firing_rate_mean: CCTE's Neural Acute Assay for Mean Firing Rate, Shafer Lab (AID 2284009);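 also: analyzed for loss of signal so actives lower firing rate relative to DMSO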
Summary of the method: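 Rat primary cortical neurons on 48-well MEA plates, dosed at 0.03-40 uM on DIV 13 or 15; 40 min spontaneous activity recorded at 37 C before and after compound. Spike rate per electrode averaged per well, expressed as percent change from baseline.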

[7] = CCTE_Harrill_HTTr_Viability_MCF7: CCTE's 6-hour Cell Viability Assessment for the High-Throughput Transcriptomics (HTTr) Platform, in MCF-7 cells cultured in DMEM + 10% fetal bovine serum, Harrill Lab (AID 2284010)
Summary of the method: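 Viability measured through PI dye exclusion by high-content imaging at 6 h post-dosing.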

[8] = CCTE_Harrill_HTTr_Apoptosis_MCF7: CCTE's 6-hour Apoptosis Assessment for the High-Throughput Transcriptomics (HTTr) Platform, in MCF-7 cells cultured in DMEM + 10% fetal bovine serum, Harrill Lab (AID 2284011)
Summary of the method: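 Cells are dosed with test chemicals at eight concentrations and imaged 6 hours later for caspase-3/7 activity using a green fluorogenic detection reagent. Activity is fitted in both directions against DMSO controls.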

[9] = CCTE_Harrill_HTTr_CellCount_MCF7: CCTE's Cell Proliferation Assessment for the High-Throughput Transcriptomics (HTTr) Platform, Harrill Lab (AID 2284012; active = hit-call score of the fitted dose curve at least 0.9, where 1 is the maximum;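 also: count of Hoechst-stained nuclei per well by high-content imaging in MCF-7 cells; cells exposed to compound for six hours; intended direction is loss of nuclei count meaning fewer cells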)
Summary of the method: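 Nuclei counting (Hoechst, high content imaging) in MCF-7 after a 6 h treatment at eight concentrations. Activity fitted bidirectionally, DMSO as negative control.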

[10] = CCTE_Simmons_MITO_basal_resp_rate: CCTE's HepG2 Seahorse XF Respirometric Screening Assay at Basal Respiratory State, Simmons Lab (AID 2284001); conditions: actives raise or lower the signal
Summary of the method: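 HepG2 oxygen consumption on Seahorse XF96 after compound injection, 7 concentrations 125 nM–100 uM final, reads every 6 min over 72 min. Triplicate biological replicates; bidirectional fit vs DMSO; fenpyroximate and 2,4-dinitrophenol controls.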

[11] = CCTE_Simmons_MITO_max_resp_rate: CCTE's HepG2 Seahorse XF Respirometric Screening Assay at Maximal Respiratory State [uncoupled], Simmons Lab (AID 2284002); conditions: actives raise or lower the signal
Summary of the method: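 Maximal respiration in HepG2 cells is recorded as OCR by Seahorse XF following FCCP injection. Compounds span 125 nM–100 uM final; activity is called in either direction against DMSO.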

[12] = CCTE_Simmons_MITO_inhib_resp_rate: CCTE's HepG2 Seahorse XF Respirometric Screening Assay at Inhibited Respiratory State [full ETC block], Simmons Lab (AID 2284006); conditions: actives raise or lower the signal
Summary of the method: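 Inhibited respiration was taken as HepG2 oxygen consumption after rotenone/antimycin A, which followed test-compound and FCCP injections. Chemicals were tested at seven final concentrations from 125 nM to 100 uM. Activity was fitted bidirectionally relative to DMSO.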

[13] = CCTE_Simmons_MITO_viability: CellTiter-Glo Viability Assessment for CCTE's HepG2 Seahorse XF Respirometric Screening Assay [post-hoc], Simmons Lab (AID 2284007; active = hit-call score of the fitted dose curve at least 0.9, where 1 is the maximum)
Summary of the method: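 HepG2 cells; test chemical 7 conc. (125 nM–100 uM final) × 90 min; then luminescent ATP detection. DMSO vehicle. Positive control dichlone, 8 conc. from 10 nM to 100 uM final. Loss-of-signal endpoint.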

DIO1 (gene 1733) = assay: CCTE_GLTED_hDIO1: CCTE's human Deiodinase 1 (DIO1) Inhibition Assay, Great Lakes Toxicology and Ecology Division (GLTED) Lab (AID 2283987; active = hit-call score of the fitted dose curve at least 0.9, where 1 is the maximum;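 also: isolated human DIO1 enzyme in a cell-free setup rather than cells; enzyme activity read as free iodide liberated from substrate via Sandell-Kolthoff colorimetry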)
Summary of the method: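 Cell-free hDIO1 assay, triplicate plates. Absorbance of the Sandell-Kolthoff reaction reports enzyme-liberated iodide; iodinated chemicals or nitrite, iron and thiocyanate may interfere.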

Measured: AC50

O=C(NC(=O)c1c(F)cccc1F)Nc1cc(Cl)c(OC(F)(F)C(F)F)c(Cl)c1
not listed: [10] | [11] | [12] | [13] | DIO1 (gene 1733)
inactive: all other assays above

Cc1ccccc1CO[C@@H]1C[C@@]2(C(C)C)CC[C@]1(C)O2
inactive: [1] | [2] | [3] | [4] | [7] | [8]

CCCCCCCCOC(=O)c1ccccc1C(=O)OCCCCCCCC
inactive: [1] | [3] | [7] | [8] | [9]

COc1ccc(O)c(C(C)(C)C)c1
inactive: [11] | [12] | [13] | [5] | [6] | [7] | [8]
active: [10] 44000 nM | [5] 3.04 µM and 633 nM | [6] 3.03 µM and 679 nM

C[C@]12CCC(=O)C=C1CC[C@@H]1[C@@H]2CC[C@]2(C)C(=O)CC[C@@H]12
inactive: [11] | [12] | [13]
active: [10] 38000 nM

CO/C=C(/C(=O)OC)c1ccccc1COc1cccc(C(F)(F)F)n1
inactive: [13] | [7] | [8]
active: [10] 2020 nM | [11] 1300 nM | [12] 1100 nM | [5] 278 nM | [6] 280 nM

O=C(O)C(F)(F)C(F)(F)C(F)(F)C(F)(F)C(F)(F)C(F)(F)C(F)(F)C(F)(F)C(F)(F)F
active: DIO1 (gene 1733) 103 µM and 70.6 µM
inactive: [10] | [11] | [12] | [13] | [7] | [8] | [9]

c1cc2ccc3cccc4ccc(c1)c2c34
inactive: [1] | [2] | [3] | [4] | [7] | [8]

N#Cc1ccc(N(CC(N)=O)CC(F)(F)F)cc1C(F)(F)F
inactive: [10] | [11] | [12] | [13] | [7] | [8]

O=C(NC(=O)c1cc(F)c(F)cc1Cl)Nc1cc(F)ccc1N1CCC(C(=O)O)CC1
inactive: [7] | [8]

Clc1ccc(Cl)cc1
inactive: [7] | [8]

Cc1cc2c3c(c1)C(c1ccccc1)=N[C@@H](NC(=O)c1ccncc1)C(=O)N3CC2
inactive: [7] | [8] | [9]

Sc1ccccc1
inactive: [7] | [8] | [9]

ClC1=C(Cl)[C@]2(Cl)[C@@H]3[C@@H](Cl)[C@H]4O[C@H]4[C@@H]3C1(Cl)C2(Cl)Cl
inactive: [7] | [8] | [9]
active: [5] 106 nM | [6] 107 nM

ClC1=C(Cl)[C@]2(Cl)[C@@H]3[C@H]4C[C@H]([C@@H]5O[C@H]45)[C@@H]3[C@@]1(Cl)C2(Cl)Cl
inactive: [7] | [8] | [9]
active: [5] 1380 nM | [6] 1400 nM

Clc1ccc(C(Cl)(Cl)Cl)cc1
inactive: [5] | [6] | [7] | [8] | [9]

Cc1ccc(O)c(C)c1
inactive: [7] | [8] | [9]

O=S(=O)(O)C(F)(F)C(F)(F)C(F)(F)C(F)(F)C(F)(F)C(F)(F)F
inactive: [7] | [8] | [9]

Oc1ccc(Cl)cc1Cl
inactive: [7] | [8]

Cc1cccc([N+](=O)[O-])c1
inactive: [7] | [8]

ClC1=C(Cl)[C@]2(Cl)[C@@H]3[C@@H]4C[C@@H]([C@H]5O[C@@H]45)[C@@H]3[C@@]1(Cl)C2(Cl)Cl
active: [5] 476 nM | [6] 489 nM
inactive: [7] | [8]

Cc1ccccc1O
inactive: [7] | [8] | [9]

O=C(O)C(F)(F)C(F)(F)C(F)(F)C(F)(F)C(F)(F)F
inactive: [5] | [6] | [7] | [8] | [9]

Nn1cnnc1
inactive: [7] | [8] | [9]

Cc1cccc(C)c1N
inactive: [7] | [8] | [9]

CN(C)CCO
inactive: [5] | [6] | [7] | [8]

CN(C)c1nc(=O)n(C2CCCCC2)c(=O)n1C
inactive: [7] | [8]

ClC(Cl)=C(c1ccc(Cl)cc1)c1ccc(Cl)cc1
inactive: [5] | [6] | [7] | [8] | [9]

O=NN(c1ccccc1)c1ccccc1
inactive: [7] | [8]

CCOP(=S)(OCC)SCSC(C)(C)C
inactive: [7] | [8] | [9]

Cc1cc(O)ccc1Cl
inactive: [7] | [8] | [9]

C=CC(N)=O
inactive: [5] | [6] | [7] | [8] | [9]

Cc1cc(-c2ccc(N)c(C)c2)ccc1N
inactive: [7] | [8] | [9]

Clc1ccc(C(c2ccccc2Cl)C(Cl)(Cl)Cl)cc1 (stereo unspecified)
inactive: [7] | [8] | [9]

COS(=O)(=O)OC
inactive: [5] | [6] | [7] | [8] | [9]

CCCCCCOC(=O)c1ccccc1C(=O)OCCCCCC
inactive: [7] | [8] | [9]

O=S(=O)(O)C(F)(F)C(F)(F)C(F)(F)C(F)(F)F
inactive: [7] | [8] | [9]

CCCN(CCC)N=O
inactive: [5] | [6] | [7] | [8] | [9]

CCC(C)(CC)c1cc(NC(=O)c2c(OC)cccc2OC)on1
inactive: [5] | [6] | [7] | [8] | [9]

C1CC2OC2CC1C1CO1 (stereo unspecified)
inactive: [7] | [8]

CCOCCOC(C)=O
inactive: [7] | [8] | [9]
